Set-up in all cases: scale not given: direction of the effect not stated beside the values
Assay [1] concerns the target Protein translocase subunit SecA (Escherichia coli (strain K12)) (UniProt P10408). As to the kind of experiment: Assay to Identify E. coli SecA ATPase Inhibitors. The class given is functional. Particulars: 30 µM.
For assay [2], the target named is T1, Ubiquitin-activating enzyme e1, putative (Leishmania donovani (strain BPK282A1)) (UniProt E9BSI1).
T1 sequence (whole entry): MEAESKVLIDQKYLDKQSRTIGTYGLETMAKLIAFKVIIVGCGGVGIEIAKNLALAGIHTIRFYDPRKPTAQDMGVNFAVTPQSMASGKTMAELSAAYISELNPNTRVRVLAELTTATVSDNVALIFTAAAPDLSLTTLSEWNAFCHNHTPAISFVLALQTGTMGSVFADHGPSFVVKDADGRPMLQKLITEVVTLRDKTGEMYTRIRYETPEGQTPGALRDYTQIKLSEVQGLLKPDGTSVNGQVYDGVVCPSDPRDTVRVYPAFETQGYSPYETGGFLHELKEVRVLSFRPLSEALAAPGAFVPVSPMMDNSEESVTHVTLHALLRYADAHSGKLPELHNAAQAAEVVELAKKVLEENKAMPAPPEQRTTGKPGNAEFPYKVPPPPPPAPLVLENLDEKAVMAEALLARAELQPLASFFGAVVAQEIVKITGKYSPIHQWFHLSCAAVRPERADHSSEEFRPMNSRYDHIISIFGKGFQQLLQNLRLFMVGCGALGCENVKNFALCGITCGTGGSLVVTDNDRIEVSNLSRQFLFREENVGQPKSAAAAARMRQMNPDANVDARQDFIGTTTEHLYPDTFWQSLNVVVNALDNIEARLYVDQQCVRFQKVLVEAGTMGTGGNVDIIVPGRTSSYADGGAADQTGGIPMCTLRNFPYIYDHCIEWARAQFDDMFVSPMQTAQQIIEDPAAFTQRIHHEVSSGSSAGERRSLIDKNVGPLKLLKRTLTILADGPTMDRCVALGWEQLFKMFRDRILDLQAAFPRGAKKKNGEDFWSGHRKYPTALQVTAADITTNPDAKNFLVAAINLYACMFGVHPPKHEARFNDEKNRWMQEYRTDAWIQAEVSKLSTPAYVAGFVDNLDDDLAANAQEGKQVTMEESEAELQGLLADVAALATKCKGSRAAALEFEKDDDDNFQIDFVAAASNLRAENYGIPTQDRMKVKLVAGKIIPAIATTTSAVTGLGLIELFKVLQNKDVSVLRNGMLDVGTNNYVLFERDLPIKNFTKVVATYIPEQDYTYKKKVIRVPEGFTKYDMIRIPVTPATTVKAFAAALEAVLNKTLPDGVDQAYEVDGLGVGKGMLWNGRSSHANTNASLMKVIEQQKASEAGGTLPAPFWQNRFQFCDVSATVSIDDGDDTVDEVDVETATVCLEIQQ
As to the kind of experiment: Leishmania donovani Ubiquitin Activating Enzyme (LdE1). As to conditions: 30 µM. Format: functional.

Assay [3] deals with Sialic acid-binding Ig-like lectin 9 (Homo sapiens) (UniProt Q9Y336). As to the kind of experiment: Hs-Siglec9 ALPHAscreen SOP 20170721. As to conditions: 10 µM. (Alpha assays give light when donor and acceptor beads are brought close together.)
The test system of assay [4] is Trypanosoma cruzi. As to the kind of experiment: Trypanosoma cruzi phosphomannomutase and mannose-1-phosphate guanylyltransferase assay. The class given is functional. As to conditions: 10 µM.
Assay [5] addresses T2, Arginase-2, mitochondrial (Homo sapiens) (UniProt P78540).
T2 sequence (whole entry): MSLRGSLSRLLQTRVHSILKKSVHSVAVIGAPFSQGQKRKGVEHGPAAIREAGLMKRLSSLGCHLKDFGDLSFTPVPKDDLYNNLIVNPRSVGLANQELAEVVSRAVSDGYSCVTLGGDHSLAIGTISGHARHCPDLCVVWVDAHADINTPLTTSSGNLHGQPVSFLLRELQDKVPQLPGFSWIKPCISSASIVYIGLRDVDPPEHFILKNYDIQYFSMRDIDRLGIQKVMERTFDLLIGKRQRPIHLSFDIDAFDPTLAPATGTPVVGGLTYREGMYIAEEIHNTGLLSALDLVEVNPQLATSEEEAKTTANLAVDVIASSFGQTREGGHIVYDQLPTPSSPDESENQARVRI
As to the kind of experiment: in vitro enzyme assay to detect the production of urea directly proportional to the activity of Arginase II. Also: in the data most compounds retested in dose-response had high values. The class given is functional. As to conditions: 33.3 µM.

For assay [6], the target named is T3, Proteasome subunit beta (Trypanosoma cruzi) (UniProt O96673).
T3 sequence (whole entry): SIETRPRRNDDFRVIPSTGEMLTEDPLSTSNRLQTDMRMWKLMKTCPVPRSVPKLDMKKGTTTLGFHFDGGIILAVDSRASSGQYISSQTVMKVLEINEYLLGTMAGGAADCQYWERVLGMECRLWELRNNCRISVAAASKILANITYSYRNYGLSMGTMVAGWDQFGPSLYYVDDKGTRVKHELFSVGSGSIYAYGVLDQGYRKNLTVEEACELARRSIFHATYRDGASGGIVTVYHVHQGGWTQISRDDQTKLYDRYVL
As to the kind of experiment: Trypanosoma cruzi proteasome chymotrypsin-like activity (TcProtChymo) assay. Also: in the data most compounds retested in dose-response had high values. The class given is functional. As to conditions: 9.37 µM.

The species named for assay [7] is Homo sapiens. As to the kind of experiment: To identify inhibition of the IFN signalling (Jak-Stat) pathway via expression of an eGFP reporter gene under the control of an IFN-stimulated response element (ISRE) containing MxA promoter. Format: functional. Particulars: 30 µM.
The target in assay [8] is T4, Tyrosyl-tRNA synthetase, putative (Trypanosoma cruzi (strain CL Brener)) (UniProt Q4DSP6).
T4 sequence (whole entry): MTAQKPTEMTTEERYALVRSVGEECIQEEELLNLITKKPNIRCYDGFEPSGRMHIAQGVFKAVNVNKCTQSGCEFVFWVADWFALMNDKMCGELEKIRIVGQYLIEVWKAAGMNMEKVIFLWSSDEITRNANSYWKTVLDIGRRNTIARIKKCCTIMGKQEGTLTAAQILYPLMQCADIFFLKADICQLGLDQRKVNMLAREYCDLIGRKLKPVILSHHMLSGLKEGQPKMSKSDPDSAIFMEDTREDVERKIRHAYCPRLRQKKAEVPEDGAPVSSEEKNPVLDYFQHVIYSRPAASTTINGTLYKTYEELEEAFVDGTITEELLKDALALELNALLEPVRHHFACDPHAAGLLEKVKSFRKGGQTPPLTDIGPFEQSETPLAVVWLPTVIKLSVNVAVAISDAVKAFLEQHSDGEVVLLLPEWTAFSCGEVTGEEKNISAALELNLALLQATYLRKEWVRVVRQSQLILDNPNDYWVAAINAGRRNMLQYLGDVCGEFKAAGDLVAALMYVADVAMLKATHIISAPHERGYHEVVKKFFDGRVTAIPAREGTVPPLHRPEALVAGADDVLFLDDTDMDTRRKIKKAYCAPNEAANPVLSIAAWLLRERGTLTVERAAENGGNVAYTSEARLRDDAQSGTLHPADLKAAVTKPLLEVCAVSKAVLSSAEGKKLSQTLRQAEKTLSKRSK
As to the kind of experiment: Trypanosoma cruzi tyrosyl tRNA synthetase (TcYRS) _High Tyrosine SOP. Also: in the data most compounds retested in dose-response had high values. The class given is functional. Particulars: 30 µM.

Assay [9] has as its target T4, Tyrosyl-tRNA synthetase, putative (Trypanosoma cruzi (strain CL Brener)). As to the kind of experiment: Trypanosoma cruzi tyrosyl tRNA synthetase (TcYRS) SOP. Format: functional. As to conditions: 30 µM.
Assay [10] has as its target Chromo domain-containing protein 1 (Saccharomyces cerevisiae (strain ATCC 204508 / S288c) (Baker's yeast)) (UniProt P32657). As to the kind of experiment: ScCHD-1 Enzyme Inhibition Assay. Also: in the data most compounds retested in dose-response had high values. The class given is functional. As to conditions: 30 µM.

For part of these data: Entries with a potency or affinity are not part of this list.

Chromo domain-containing protein 1 (Saccharomyces cerevisiae (strain ATCC 204508 / S288c) (Baker's yeast)), sequence (P32657 whole entry, the tested form may be a part): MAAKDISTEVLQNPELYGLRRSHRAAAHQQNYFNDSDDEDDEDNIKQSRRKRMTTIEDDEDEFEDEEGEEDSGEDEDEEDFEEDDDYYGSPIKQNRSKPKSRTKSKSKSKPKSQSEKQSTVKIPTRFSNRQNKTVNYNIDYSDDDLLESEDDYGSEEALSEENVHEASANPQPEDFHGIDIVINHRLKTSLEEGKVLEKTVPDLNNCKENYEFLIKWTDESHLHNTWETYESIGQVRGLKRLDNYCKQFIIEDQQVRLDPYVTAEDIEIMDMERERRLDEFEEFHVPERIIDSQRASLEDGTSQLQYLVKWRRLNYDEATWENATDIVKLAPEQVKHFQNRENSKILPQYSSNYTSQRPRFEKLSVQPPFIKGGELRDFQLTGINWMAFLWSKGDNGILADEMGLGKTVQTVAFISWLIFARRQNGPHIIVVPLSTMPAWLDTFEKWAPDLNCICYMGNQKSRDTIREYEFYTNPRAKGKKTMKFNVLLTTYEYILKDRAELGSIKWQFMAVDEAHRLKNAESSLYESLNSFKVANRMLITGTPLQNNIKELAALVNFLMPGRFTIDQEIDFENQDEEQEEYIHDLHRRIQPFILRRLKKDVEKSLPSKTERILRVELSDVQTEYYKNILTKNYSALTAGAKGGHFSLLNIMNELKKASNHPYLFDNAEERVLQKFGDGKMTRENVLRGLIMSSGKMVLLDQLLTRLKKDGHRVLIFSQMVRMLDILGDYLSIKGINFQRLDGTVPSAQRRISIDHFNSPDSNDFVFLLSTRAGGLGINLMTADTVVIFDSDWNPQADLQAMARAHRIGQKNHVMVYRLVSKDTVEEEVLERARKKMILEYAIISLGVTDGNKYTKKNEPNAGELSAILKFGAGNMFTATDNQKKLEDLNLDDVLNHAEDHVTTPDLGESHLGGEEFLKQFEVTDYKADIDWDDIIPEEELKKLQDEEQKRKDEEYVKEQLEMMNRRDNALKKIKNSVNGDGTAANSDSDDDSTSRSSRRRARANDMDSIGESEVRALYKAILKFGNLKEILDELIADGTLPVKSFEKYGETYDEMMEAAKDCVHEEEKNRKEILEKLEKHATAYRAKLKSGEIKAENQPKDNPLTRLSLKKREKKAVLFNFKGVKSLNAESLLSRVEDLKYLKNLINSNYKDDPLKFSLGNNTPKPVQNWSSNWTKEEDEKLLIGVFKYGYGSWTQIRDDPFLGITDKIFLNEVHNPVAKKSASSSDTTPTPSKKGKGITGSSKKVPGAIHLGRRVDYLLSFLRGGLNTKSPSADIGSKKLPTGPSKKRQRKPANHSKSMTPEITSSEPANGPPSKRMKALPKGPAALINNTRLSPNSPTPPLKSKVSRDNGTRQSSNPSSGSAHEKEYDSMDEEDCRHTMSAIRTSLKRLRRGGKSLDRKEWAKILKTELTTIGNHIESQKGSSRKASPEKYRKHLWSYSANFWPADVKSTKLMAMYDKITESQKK
Sialic acid-binding Ig-like lectin 9 (Homo sapiens), sequence (Q9Y336 whole entry): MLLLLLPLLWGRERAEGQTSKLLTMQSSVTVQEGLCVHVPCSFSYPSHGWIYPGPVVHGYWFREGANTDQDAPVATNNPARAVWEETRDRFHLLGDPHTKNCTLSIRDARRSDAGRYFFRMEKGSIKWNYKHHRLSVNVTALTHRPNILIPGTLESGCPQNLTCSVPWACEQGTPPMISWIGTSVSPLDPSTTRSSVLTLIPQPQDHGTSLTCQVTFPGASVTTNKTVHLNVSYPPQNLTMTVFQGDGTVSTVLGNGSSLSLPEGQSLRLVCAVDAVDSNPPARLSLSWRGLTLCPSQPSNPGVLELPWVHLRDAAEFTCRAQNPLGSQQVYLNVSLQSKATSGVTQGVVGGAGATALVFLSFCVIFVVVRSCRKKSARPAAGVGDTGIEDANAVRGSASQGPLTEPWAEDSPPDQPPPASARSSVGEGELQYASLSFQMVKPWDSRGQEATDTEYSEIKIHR
Protein translocase subunit SecA (Escherichia coli (strain K12)), sequence (P10408 whole entry): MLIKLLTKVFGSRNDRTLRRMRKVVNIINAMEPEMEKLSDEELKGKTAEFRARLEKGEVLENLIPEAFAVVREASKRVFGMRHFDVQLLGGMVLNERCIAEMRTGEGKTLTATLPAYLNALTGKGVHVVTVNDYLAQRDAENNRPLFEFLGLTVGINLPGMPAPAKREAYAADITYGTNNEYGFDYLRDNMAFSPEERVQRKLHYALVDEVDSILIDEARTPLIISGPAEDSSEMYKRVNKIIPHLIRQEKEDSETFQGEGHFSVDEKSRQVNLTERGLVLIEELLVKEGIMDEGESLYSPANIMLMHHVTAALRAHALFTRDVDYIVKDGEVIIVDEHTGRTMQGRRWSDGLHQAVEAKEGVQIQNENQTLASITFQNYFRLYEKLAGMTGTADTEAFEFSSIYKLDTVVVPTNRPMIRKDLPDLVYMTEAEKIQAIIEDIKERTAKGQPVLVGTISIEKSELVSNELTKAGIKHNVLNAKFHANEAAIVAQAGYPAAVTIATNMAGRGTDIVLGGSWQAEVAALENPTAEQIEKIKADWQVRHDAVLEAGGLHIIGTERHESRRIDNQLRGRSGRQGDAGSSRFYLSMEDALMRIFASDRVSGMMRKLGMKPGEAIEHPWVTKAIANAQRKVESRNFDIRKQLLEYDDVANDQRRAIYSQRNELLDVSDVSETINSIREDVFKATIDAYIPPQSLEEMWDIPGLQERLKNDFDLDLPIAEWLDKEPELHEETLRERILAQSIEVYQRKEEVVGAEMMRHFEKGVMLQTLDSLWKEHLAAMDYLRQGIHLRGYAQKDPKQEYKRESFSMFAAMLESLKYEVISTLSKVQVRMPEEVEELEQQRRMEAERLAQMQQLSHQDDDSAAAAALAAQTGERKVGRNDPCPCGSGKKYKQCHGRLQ

As for `CC(=O)NC1CCCN(C(=O)NCc2cccnc2-n2cccn2)C1` (stereo not given), the Percent Effect in assay [1] was -4.23%; in assay [2], 10.7%; in assay [3], -0.777%; in assay [4], -6.22%; in assay [5], 6.21%; in assay [6] it was 11.4%. The Percent Effect in assay [7] is 14.4%; in assay [8] it was 5.79%; in assay [9], 7.69%; in [10] it was -8.06%.
Turning to `Cn1cc(C(=O)N2CCC(Cc3nccs3)CC2)cn1`, the Percent Effect in assay [1] was 0.12%; in assay [2], 6.67%; in assay [3], -7.82%; in [4], -4.54%; in [5], -1.33%; in assay [6], 6.73%. In addition, the Percent Effect is 15% in [7], 4.23% in [8], 0% in assay [9] and -28.5% in [10].
With `Cc1cc2c(cc1C(=O)N1CC[C@H](CO)[C@@H](O)C1)OCCO2`, the Percent Effect was -9.1% in assay [1]; 2.7% in assay [2]; 2.86% in assay [3]; 4.37% in assay [4]; 1.05% in assay [5]; 8.22% in [6]. In addition, the Percent Effect in [7] was -0.0662%; in assay [8], 4.79%; in assay [9], 12.2%; in assay [10] it was -4.74%.
As for `N#Cc1cccc(N2CC3(CCN(C(=O)c4cccnc4)C3)CC2=O)c1` (stereo not given), the Percent Effect in assay [1] was -6.73%; in assay [2] it was 9.09%; in [3], -3.3%; in [4] it was -4.58%; in [5], -3.64%; in [6] it was 12.6%. The Percent Effect in assay [7] is -1.73%; in [8], 3.68%; in assay [9], 15.4%; in [10] it was -3.29%.
Consider `FC(F)(F)c1nc(NC2CCCC2)c2ccccc2n1`, for which the Percent Effect in assay [1] was 1.99%; in assay [2] it was -2.7%; in [3], -2.53%; in assay [4] it was -0.291%; in assay [5] it was 5.94%; in assay [6], 9.76%. In addition, the Percent Effect in assay [7] is 45.1%; in assay [8] it was 0.532%; in assay [9], -2.44%; in assay [10] it was 35%.
With `c1cnc(OCc2nnc3n2CCN(CC2CC2)C3)nc1`, the Percent Effect in assay [1] is -6.05%; in [2] it was 1.3%; in assay [3] it was 5.56%; in assay [4], 2.04%; in assay [5], -5.67%; in assay [6], 2.91%. The Percent Effect in assay [7] was -10.7%; in assay [8], 3.68%; in [9], 7.69%; in assay [10], 2.01%.
For `CC(C)N(Cc1cccc(F)c1)Cc1nc2c(cnn2C)c(=O)[nH]1`, the Percent Effect in [1] was -1.46%; in assay [2], 7.69%; in assay [3], 6.74%; in assay [4] it was 0.469%; in [5] it was 3.28%; in [6], 1.79%. Also, the Percent Effect is 5.6% in assay [7], 3.35% in assay [8], 13.2% in assay [9] and -4.1% in assay [10].
Regarding `COC(=O)C1CCN(C(=O)c2ccc(C)c(NS(C)(=O)=O)c2)CC1`, the Percent Effect in assay [1] was -9.4%; in assay [2], -5.41%; in assay [3], -2.25%; in assay [4] it was -3.2%; in assay [5], -3.85%; in assay [6], 8.9%. Further, the Percent Effect was -0.867% in assay [7], 1.6% in [8], 2.44% in assay [9] and 5.38% in assay [10].
For the molecule `O=C(c1ccco1)N1CCC2(CCC(=O)N2Cc2cccc(F)c2)CC1`, the Percent Effect in [1] is -1.47%; in assay [2] it was 14.3%; in [3], 3%; in assay [4], -1.31%; in [5], 0%; in assay [6] it was 6.09%. The Percent Effect in [7] is -5.56%; in assay [8], 5.8%; in assay [9], 10%; in assay [10] it was -5.07%.

The record behind these values is ChEMBL document CHEMBL3988442, “University of Dundee, Small-Polar-MMV Screening Library” (2021).
